Screening data as filed in PubChem.
Compounds with a hit are over-represented: about 0.78% of the library has one in this group of screens.
SRC3 inh – inhibits human SRC3 coactivator; Q9Y6Q9; HEK293 GAL4-SRC3 luciferase reporter, luminescence; inhibition, % at 3.6 µM; 360,000 tested, 0.17% active; AID 588352;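 active = inhibition above a per-campaign cutoff, the mean of all compounds plus 3 SD, cut at about 60% in these data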;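 also: higher means less SRC3-driven luciferase light from the GAL4 reporter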
NR5A2 inv ag – suppresses constitutive activity of human LRH-1. O00482. HEK293T StAR-luciferase reporter, LRH-1 transfected, 24 h. inhibition, % at 3.6 µM. 360,000 tested, 0.13% active;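 active = inhibition above the mean inhibition of all tested compounds plus 3 SD, cut at about 73% in these data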
Target sequence (O00482 whole entry, looked up): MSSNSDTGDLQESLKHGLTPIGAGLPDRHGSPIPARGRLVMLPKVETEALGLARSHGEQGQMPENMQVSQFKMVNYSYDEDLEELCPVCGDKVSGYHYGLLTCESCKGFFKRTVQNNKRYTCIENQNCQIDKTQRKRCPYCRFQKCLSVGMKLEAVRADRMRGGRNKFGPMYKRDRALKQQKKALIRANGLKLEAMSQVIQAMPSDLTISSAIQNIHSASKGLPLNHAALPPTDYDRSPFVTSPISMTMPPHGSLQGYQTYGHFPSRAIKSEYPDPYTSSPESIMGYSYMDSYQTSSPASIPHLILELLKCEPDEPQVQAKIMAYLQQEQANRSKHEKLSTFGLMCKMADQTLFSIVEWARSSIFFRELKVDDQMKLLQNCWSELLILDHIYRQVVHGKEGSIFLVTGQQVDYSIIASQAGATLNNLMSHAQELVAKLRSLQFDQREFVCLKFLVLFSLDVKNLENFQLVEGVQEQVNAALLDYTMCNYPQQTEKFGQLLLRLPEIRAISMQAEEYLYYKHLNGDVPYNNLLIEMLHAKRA
LMP1 NFkB inh – inhibitors of Epstein-Barr LMP1-induced NF-kappaB reporter; LMP1-induced NF-kappaB luciferase reporter cells, luminescence; inhibition, % at 12.5 µM; 350,000 tested, 0.69% active; in the data active = inhibition above about 41%; inconclusive = no clear call, values can overlap the other calls
SRC1 inh – inhibits human SRC1 coactivator. Q15788. inhibition, % at 3.6 µM. HEK293 GAL4-SRC1 luciferase reporter, luminescence. 360,000 tested, 0.12% active;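 active = inhibition above the campaign mean plus 3 SD, with each screening campaign given its own cutoff, cut at about 60% in these data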
SRC2 inh – human SRC2 (NCOA2) inhibition; HEK293 GAL4-SRC2 luciferase reporter, luminescence; Q15596; inhibition, % at 9 µM; 370,000 tested, 0.17% active;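 active = inhibition above the mean inhibition of all tested compounds plus 3 SD, set per campaign, cut at about 52% in these data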
A number is an active result; 0 = inactive; ? = inconclusive; - = no result shown; ! = not active in a repeat.

SMILES	SRC3 inh	NR5A2 inv ag	LMP1 NFkB inh	SRC1 inh	SRC2 inh
C[C@H]1COc2cc(Br)ccc2S(=O)(=O)N1Cc1cn(CCC2OCCCO2)nn1	-	-	-	-	0
Cc1ccc(C(=O)CN(CCC(=O)O)S(=O)(=O)c2ccc([N+](=O)[O-])cc2)cc1	0	0	0	0	0
COc1ccc2nc(NN=C(C)c3ccccn3)cc(C)c2c1	0	0	79.3	0	0
CCCn1cc(SCC(=O)NCC2CCCO2)c2ccccc21 (configuration not stated)	0	0	0	0	0
Cc1[nH]cnc1/C=N\NC(=O)c1cccc(S(=O)(=O)N(C)C)c1	-	-	-	-	0
Cc1ccc(C(=O)Nc2cccc(C(F)(F)F)c2)cc1NC(=O)c1nccn1C	0	0	0	0	0
CC(=O)N1CCCN(S(=O)(=O)c2ccc3c(c2)n(C)c(=O)c(=O)n3C)CC1	-	-	-	-	0
O=C(O)CCN1C(=O)C2C3c4ccccc4C(c4ccccc43)C2C1=O (configuration not stated)	0	0	50	0	0
O=c1[nH]cnc2c1ncn2C1OC(CO)C(O)C1O (configuration not stated)	0	0	0	0	0
Nc1ccn(C2OC(CO)C(O)C2O)c(=O)n1 (configuration not stated)	0	0	-	0	0
CNC1(C)[C@H]2CC[C@H](C2)C1(C)C (some centres not stated)	0	0	81.2	0	0
O=C(O)c1ccc2nc(-c3ccccc3)sc2c1	0	0	0	0	0
Cc1ccc(-c2cnc(-c3ccncc3)o2)cc1	0	0	0	0	0
C=CCN1CCc2cc(O)c(O)cc2C(c2ccccc2)C1 (configuration not stated)	0	0	77.3	0	0
CCOC(=O)c1cn2nc(N3CCCC3)ccc2n1	0	0	52.8	0	0
Cc1cn([C@@H](CCCCNC(=O)OC(C)(C)C)C(=O)NCCCCCCCCCCC(=O)N2CCN(C(=O)OC(C)(C)C)CC2)nn1	64	0	0	0	-
COCCN(C(=O)CCC(=O)Nc1nccs1)C(C(=O)NC(C)(C)C)c1ccc(C)cc1 (configuration not stated)	0	0	0	0	76
COc1ccc(-c2noc(CCCC(=O)Nc3ccc(C(N)=O)cc3)n2)cc1	0	0	0	0	64.7
COC(=O)[C@]12C[C@H](CC(=O)N3CCC(c4ccccc4)CC3)C(=O)N(Cc3ccco3)C1=C[C@H](C(C)(C)C)O[C@@H]2C	-	-	-	-	0
COc1ccc(C(=O)OCCCN(C)C2CN(Cc3cn(Cc4ccccc4F)nn3)S(=O)(=O)C2)cc1OC (configuration not stated)	-	-	-	-	0
CSc1cccc(CN2CCC(n3nccc3NC(=O)C3CC3)CC2)c1	0	0	56	0	0
COC(=O)[C@]12C[C@H](CC(=O)NCc3cccc4ccccc34)C(=O)N(Cc3ccc(Cl)cc3Cl)C1=C[C@H](C(C)(C)C)O[C@@H]2C	-	-	-	-	0
COc1ccccc1C1c2ccc3ccccc3c2Oc2ncn(CCN(C)C)c(=N)c21 (configuration not stated)	0	0	48	0	0
Cc1cn(-c2cc(C(=O)Nc3ccc(C)c(NC(=O)N4CCNC4=O)c3)cc(C(F)(F)F)c2)cn1	0	0	0	0	0
CCOC(=O)c1cn2nc(N3CCCCC3)ccc2n1	0	0	59.0	0	0
SMILES	SRC3 inh	NR5A2 inv ag	LMP1 NFkB inh	SRC1 inh	SRC2 inh
CCN(CC)c1ccc(C(=C2C=CC(=[N+](CC)CC)C=C2)c2ccc(N(CC)CC)cc2)cc1	78.7	95.8	0	67.3	0
COc1ccc(-c2noc(CCCC(=O)NC3CCCC3)n2)cc1	0	0	0	0	52.8
O=C1C[C@@H](c2ccccc2)N=C2N(Cc3ccc4c(c3)OCO4)C/C(=C/c3ccccc3)N12	-	-	-	-	0
CN1C(=O)c2cc(NC(=O)Nc3ccccc3F)ccc2OC[C@H]2O[C@@H](CC(=O)NCc3ccc(-c4ccccc4)cc3)CC[C@@H]21	-	-	-	-	0
COCCNC(=S)N(C)[C@H]1C[C@H]2c3[nH]c4c(-c5ccc6c(c5)OCO6)cccc4c3CCN2C[C@H]1[C@H](C)O	-	-	-	-	0
C/C(=N\Nc1ccc2nncn2n1)c1ccccn1	76	0	-	73	0
CCc1ccc(S(=O)(=O)/N=C2\C=C(Nc3cccc(C(=O)O)c3)C(=O)c3ccccc32)cc1	0	0	0	0	0
Cc1ccc(-c2nnc3n2N=C(c2ccc4ccccc4c2)CS3)cc1	-	-	-	-	0
Nn1c(SCc2cccc3ccccc23)nnc1-c1cc(-c2ccc(F)cc2)n[nH]1	-	-	-	-	0
CCC1(O)C(=O)OCc2c1cc1n(c2=O)Cc2cc3cc(O)ccc3nc2-1 (configuration not stated)	78	92	86	0	0
O=C(NCCCO)c1cc2ccccc2[nH]1	0	0	0	0	0
Cc1cc(N2CCCC2=O)cc(C)c1S(=O)(=O)Nc1c(C)nn(C)c1C	0	0	49	0	0
Cc1ccc(C(=O)Nc2ccc3c(c2)OCO3)cc1	0	0	0	0	0
C=CCN1C(=O)[C@@H](CC(=O)NCCc2ccccc2OC)[C@]2(C(=O)OCC)CCCCC/C=C/12	-	-	-	-	0
CC(C)N1CCCCC(NC(=O)Cc2ccccc2)C1=O (configuration not stated)	-	-	-	-	0
COC(=O)C1=C(C)N(Cc2ccc(C(F)(F)F)cc2)C(=NCc2ccccc2)NC1c1ccc(Cl)cc1 (configuration not stated)	-	-	-	-	0
COc1ccc(C(=O)CN(CCC(=O)O)S(=O)(=O)c2ccc([N+](=O)[O-])cc2)cc1	0	0	60.8	0	0
CCOc1ccc(-n2c(SCC(=O)Nc3cccc4ccccc34)nnc2-c2ccccc2)cc1	-	-	-	-	0
CCN1C/C(=C/c2cccc([N+](=O)[O-])c2)C(=O)/C(=C/c2cccc([N+](=O)[O-])c2)C1	0	0	97	0	0
CCc1nn2cc(-c3ccccc3)nc2s1	0	0	66	0	0
COc1cc(-c2noc(CCCC(=O)Nc3ccc(C(N)=O)cc3)n2)cc(OC)c1OC	0	0	-	0	0
COC(=O)[C@]12C=CCN1[C@H](c1ccc(C(F)(F)F)cc1)c1c(c3ccccc3n1S(=O)(=O)c1ccc(C)cc1)C2	-	-	-	-	0
COc1ccc(N/C(N)=N/c2nc(C)cc(=O)[nH]2)cc1	0	0	86	0	0
O=C(CCc1nc(-c2ccccc2F)no1)NCCc1c[nH]c2ccccc12	-	-	-	-	0
O=C(CCl)N1N=C(c2ccco2)CC1c1cccs1 (configuration not stated)	0	0	66.0	0	-
SMILES	SRC3 inh	NR5A2 inv ag	LMP1 NFkB inh	SRC1 inh	SRC2 inh
Cc1nnc(SC(=O)N2c3ccccc3Sc3ccccc32)s1	65	0	?	0	60
COc1ccc(S(=O)(=O)N2CCC(C(=O)NC3CC3)CC2)cc1C	0	0	0	0	0
Cc1ccc(C(=O)Nc2ccc3c(c2)OCCO3)cc1	0	0	43	0	0
COc1ccc(/C=N/NC(=S)Nc2cccc(C(=O)O)c2)cc1	0	0	0	0	0
CN(C)c1ccc(/C=C/c2ccc3ccccc3n2)cc1	64	0	76	62	-
Cc1cc(C)c(S(=O)(=O)/N=C2\C=C(NS(=O)(=O)c3ccccc3)C(=O)c3ccccc32)c(C)c1	0	0	0	0	0
